The text below walks through data of paper PMC5515408, “Sequence-specific DNA binding by MYC/MAX to low-affinity non-E-box motifs”.

Over roughly 5,000 sequences, “log2 normalized fluorescence” has its median near 0.089; the highest 2% begin near 0.81. What follows is part of a selection rich in the highest values, with near analogues and random picks from the rest.

The target of the test is MYC (p64);MAX (p21), in MYC:MAX (human;human, UniProt P01106-1;P61244-2 1-439;1-151, |). Nature of the test: protein-binding microarray (anti-MAX antibody); PBM: 15 mM Tris-HCl pH 7.5, 100 mM KCl, 0.075% NP40, 7.5 mM beta-mercaptoethanol, 375 ng/ul BSA, 8 ng/ul poly(dA-dT):(dA-dT), 550 ng complex, 60 min, room tempe; high values mean tight binding. The conditions noted are these: protein: recombinant;recombinant; tags: 6xHis;6xHis; copies: 1;1; label: 3' end of printed strand (linker) attached to glass slide; dsDNA, one strand shown. The gist of the method: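 Binding, given as log2 normalized fluorescence, was measured on a custom Agilent glass array. The array bore ~5000 unique 12-nt sequences spotted in triplicate and converted to double strands by primer extension. It was incubated with 550 ng of human His-tagged MYC:MAX or MAX:MAX dimers from E. coli for 60 min at room temperature in Tris-KCl buffer, pH 7.5, with NP40, BSA and poly(dA-dT) competitor, and bound protein was detected with anti-MAX and secondary antibodies and scanned at 543 nm.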
MYC (p64);MAX (p21), in MYC:MAX, sequence (P01106 16-454, chain 1 of 2): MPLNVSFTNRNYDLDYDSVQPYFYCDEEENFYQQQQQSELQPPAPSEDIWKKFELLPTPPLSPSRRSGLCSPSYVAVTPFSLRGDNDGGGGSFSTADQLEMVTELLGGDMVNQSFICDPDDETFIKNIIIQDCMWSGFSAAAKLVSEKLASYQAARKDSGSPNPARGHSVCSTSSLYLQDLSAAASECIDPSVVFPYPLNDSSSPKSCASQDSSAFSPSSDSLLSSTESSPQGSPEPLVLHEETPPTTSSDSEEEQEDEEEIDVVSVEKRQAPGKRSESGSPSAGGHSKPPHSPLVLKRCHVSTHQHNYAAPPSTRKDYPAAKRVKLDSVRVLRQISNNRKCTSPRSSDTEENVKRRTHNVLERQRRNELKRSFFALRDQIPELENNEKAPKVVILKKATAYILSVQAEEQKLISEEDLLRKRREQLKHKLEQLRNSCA
MYC (p64);MAX (p21), in MYC:MAX, sequence (P61244 other isoform, or with tags, fused parts or gaps |, chain 2 of 2): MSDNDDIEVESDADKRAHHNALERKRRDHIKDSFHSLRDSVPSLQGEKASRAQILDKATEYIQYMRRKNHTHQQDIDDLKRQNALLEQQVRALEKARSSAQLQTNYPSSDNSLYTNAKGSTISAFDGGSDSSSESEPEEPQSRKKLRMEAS
For “CCGGCTGAATTACTGTATTAATAGCTAAGATTACTATATCGACG”, the binding signal is 0.0701 log2 normalized fluorescence.

Turning to “CCGGCGGAGACGATGTTTTAATAGCTAAGATTACTATATCGACG”, the binding signal was 0.0761 log2 normalized fluorescence.

“CCGGCTCACACGTGGTTTTAATAGCTAAGATTACTATATCGACG”: the binding signal was 0.78 log2 normalized fluorescence.

As to “CCGGCTGACACGTGTCGTTAATAGCTAAGATTACTATATCGACG”, the binding signal was 0.947 log2 normalized fluorescence.

As to “CCGGCTGAAACCAAGTATTAATAGCTAAGATTACTATATCGACG”, the binding signal is 0.0737 log2 normalized fluorescence.

Regarding “CCGGCTGACGCGGAGTATTAATAGCTAAGATTACTATATCGACG”, the binding signal was 0.127 log2 normalized fluorescence.

On to “CCGGCTGGCACGAGGTTTTAATAGCTAAGATTACTATATCGACG”, for which the binding signal is 0.697 log2 normalized fluorescence.

Regarding “CCGGCAGCTACGTGGTATTAATAGCTAAGATTACTATATCGACG”, the binding signal is 0.389 log2 normalized fluorescence.

For “CCGGCTGACGTCAGGTATTAATAGCTAAGATTACTATATCGACG”, the binding signal was 0.293 log2 normalized fluorescence.

Regarding “CCGGCTGACGTGTGGTATTAATAGCTAAGATTACTATATCGACG”, the binding signal is 0.252 log2 normalized fluorescence.

“CCGGCTGTCCCCTGGTATTAATAGCTAAGATTACTATATCGACG”: the binding signal was -0.00889 log2 normalized fluorescence.

“CCGGCTGAGGCTATGTATTAATAGCTAAGATTACTATATCGACG”: the binding signal was -0.0462 log2 normalized fluorescence.

As for “CCGGCCGCCACGTGGTATTAATAGCTAAGATTACTATATCGACG”, the binding signal was 0.88 log2 normalized fluorescence.

Take “CCGGCTGAACGTGAGTATTAATAGCTAAGATTACTATATCGACG”: the binding signal was 0.437 log2 normalized fluorescence.

Take “CCGGCTGAGATGCTGTATTAATAGCTAAGATTACTATATCGACG”: the binding signal was -0.0512 log2 normalized fluorescence.

Take “CCGGCTGAGCCAATGTATTAATAGCTAAGATTACTATATCGACG”: the binding signal is 0.00395 log2 normalized fluorescence.

For the sequence “CCGGCCGACACGCGGTTTTAATAGCTAAGATTACTATATCGACG”, the binding signal is 0.82 log2 normalized fluorescence.

With “CCGGCTGACACGTTAGATTAATAGCTAAGATTACTATATCGACG”, the binding signal is 0.482 log2 normalized fluorescence.

In the case of “CCGGCTGAAAAAGGGTATTAATAGCTAAGATTACTATATCGACG”, the binding signal is -0.0246 log2 normalized fluorescence.

Consider “CCGGCTGAAGGGGGGTATTAATAGCTAAGATTACTATATCGACG”, for which the binding signal is 0.855 log2 normalized fluorescence.

For “CCGGCTGACAGCAAGTATTAATAGCTAAGATTACTATATCGACG”, the binding signal was 0.286 log2 normalized fluorescence.

“CCGGCCAGCACGTGGTATTAATAGCTAAGATTACTATATCGACG”: the binding signal was 0.793 log2 normalized fluorescence.

Consider “CCGGCACGCACGTGGTATTAATAGCTAAGATTACTATATCGACG”, for which the binding signal is 0.838 log2 normalized fluorescence.

Consider “CCGGCTGAGGTCGCGTATTAATAGCTAAGATTACTATATCGACG”, for which the binding signal is 0.0221 log2 normalized fluorescence.

As for “CCGGCTGAGGCAAGGTATTAATAGCTAAGATTACTATATCGACG”, the binding signal is 0.281 log2 normalized fluorescence.

For “CCGGCTGACGCGTCGTATTAATAGCTAAGATTACTATATCGACG”, the binding signal is 0.46 log2 normalized fluorescence.

Regarding “CCGGCTTACACGTGGCGTTAATAGCTAAGATTACTATATCGACG”, the binding signal is 0.878 log2 normalized fluorescence.

For the sequence “CCGGCTTACACGTGTTATTAATAGCTAAGATTACTATATCGACG”, the binding signal is 1.05 log2 normalized fluorescence.

In the case of “CCGGCTGCCACGAGGAATTAATAGCTAAGATTACTATATCGACG”, the binding signal was 0.707 log2 normalized fluorescence.

As to “CCGGCTGACACGTGGATTTAATAGCTAAGATTACTATATCGACG”, the binding signal was 0.893 log2 normalized fluorescence.

Consider “CCGGCTGACGCGTGATATTAATAGCTAAGATTACTATATCGACG”, for which the binding signal was 0.675 log2 normalized fluorescence.

For “CCGGCCGACACGTGGGCTTAATAGCTAAGATTACTATATCGACG”, the binding signal was 0.893 log2 normalized fluorescence.

As to “CCGGCTGACTGTGAGTATTAATAGCTAAGATTACTATATCGACG”, the binding signal was 0.00564 log2 normalized fluorescence.

Take “CCGGCTGAACGGACGTATTAATAGCTAAGATTACTATATCGACG”: the binding signal is 0.0519 log2 normalized fluorescence.

For “CCGGCTGAAAAGCGGTATTAATAGCTAAGATTACTATATCGACG”, the binding signal was 0.0993 log2 normalized fluorescence.

“CCGGCTGAGAGGCCGTATTAATAGCTAAGATTACTATATCGACG”: the binding signal is 0.0066 log2 normalized fluorescence.

With “CCGGCTTAAACGTGTTATTAATAGCTAAGATTACTATATCGACG”, the binding signal is 0.426 log2 normalized fluorescence.

“CCGGCTGACACGAGGTATTAATAGCTAAGATTACTATATCGACG”: the binding signal is 0.625 log2 normalized fluorescence.

On to “CCGGCTGAACGCTAGTATTAATAGCTAAGATTACTATATCGACG”, for which the binding signal was 0.178 log2 normalized fluorescence.

For “CCGGCTGATACTTGGTTTTAATAGCTAAGATTACTATATCGACG”, the binding signal was 0.0375 log2 normalized fluorescence.

Consider “CCGGCTGATAACAGGTATTAATAGCTAAGATTACTATATCGACG”, for which the binding signal is -0.0157 log2 normalized fluorescence.

On to “CCGGCTGAGTCGGGGTATTAATAGCTAAGATTACTATATCGACG”, for which the binding signal is 0.126 log2 normalized fluorescence.

In the case of “CCGGCTGACCTGACGTATTAATAGCTAAGATTACTATATCGACG”, the binding signal was 0.202 log2 normalized fluorescence.

Regarding “CCGGCTGAATAATTGTATTAATAGCTAAGATTACTATATCGACG”, the binding signal was -0.0392 log2 normalized fluorescence.

As for “CCGGCTGAACTCGCGTATTAATAGCTAAGATTACTATATCGACG”, the binding signal is 0.276 log2 normalized fluorescence.

As to “CCGGCTGACGGCAGGTATTAATAGCTAAGATTACTATATCGACG”, the binding signal was -0.00507 log2 normalized fluorescence.

Turning to “CCGGCTGAAAGGGGGTATTAATAGCTAAGATTACTATATCGACG”, the binding signal was 0.83 log2 normalized fluorescence.

Consider “CCGGCTGATCGCTTGTATTAATAGCTAAGATTACTATATCGACG”, for which the binding signal is -0.00084 log2 normalized fluorescence.

Take “CCGGCTCTCACGTGGTCTTAATAGCTAAGATTACTATATCGACG”: the binding signal was 0.836 log2 normalized fluorescence.

As for “CCGGCCGCCACGTAGTATTAATAGCTAAGATTACTATATCGACG”, the binding signal is 0.312 log2 normalized fluorescence.

Take “CCGGCTAACACAAGGTATTAATAGCTAAGATTACTATATCGACG”: the binding signal is 0.534 log2 normalized fluorescence.

As to “CCGGCTGACACGACATATTAATAGCTAAGATTACTATATCGACG”, the binding signal is 0.459 log2 normalized fluorescence.

For the sequence “CCGGCTGACTCCAAGTATTAATAGCTAAGATTACTATATCGACG”, the binding signal was 0.0835 log2 normalized fluorescence.

Regarding “CCGGCTGACACGCATTATTAATAGCTAAGATTACTATATCGACG”, the binding signal was 0.524 log2 normalized fluorescence.

With “CCGGCTGATACACGGTATTAATAGCTAAGATTACTATATCGACG”, the binding signal was 0.262 log2 normalized fluorescence.

For the sequence “CCGGCTGTCACGTGTTCTTAATAGCTAAGATTACTATATCGACG”, the binding signal was 0.848 log2 normalized fluorescence.

Turning to “CCGGCAGAGACGTGGTATTAATAGCTAAGATTACTATATCGACG”, the binding signal is 0.387 log2 normalized fluorescence.

For “CCGGCAGTCACATGGTATTAATAGCTAAGATTACTATATCGACG”, the binding signal is 0.995 log2 normalized fluorescence.

Regarding “CCGGCTGAAGGCGTGTATTAATAGCTAAGATTACTATATCGACG”, the binding signal is 0.409 log2 normalized fluorescence.

“CCGGCGTTCACGTGGTATTAATAGCTAAGATTACTATATCGACG”: the binding signal is 0.664 log2 normalized fluorescence.

Take “CCGGCTGACACGTGTAGTTAATAGCTAAGATTACTATATCGACG”: the binding signal was 0.834 log2 normalized fluorescence.

For “CCGGCTGACACGTGGTTTTAATAGCTAAGATTACTATATCGACG”, the binding signal was 0.795 log2 normalized fluorescence.

Turning to “CCGGCTGACCCGTGGTTTTAATAGCTAAGATTACTATATCGACG”, the binding signal is 0.466 log2 normalized fluorescence.

For “CCGGCTGTCACGTGATATTAATAGCTAAGATTACTATATCGACG”, the binding signal was 0.587 log2 normalized fluorescence.

As for “CCGGCCGACATGTGGTATTAATAGCTAAGATTACTATATCGACG”, the binding signal was 0.663 log2 normalized fluorescence.

Regarding “CCGGCGTCCACGTGGTATTAATAGCTAAGATTACTATATCGACG”, the binding signal is 0.808 log2 normalized fluorescence.

With “CCGGCTGATCCCCCGTATTAATAGCTAAGATTACTATATCGACG”, the binding signal was 0.0512 log2 normalized fluorescence.

For the sequence “CCGGCGGACACGAGGTATTAATAGCTAAGATTACTATATCGACG”, the binding signal was 0.562 log2 normalized fluorescence.

On to “CCGGCTGACACGCGGTCTTAATAGCTAAGATTACTATATCGACG”, for which the binding signal was 1.03 log2 normalized fluorescence.

“CCGGCTGGCACGTGGTTTTAATAGCTAAGATTACTATATCGACG”: the binding signal was 0.67 log2 normalized fluorescence.

For the sequence “CCGGCTGATGGGCAGTATTAATAGCTAAGATTACTATATCGACG”, the binding signal was 0.0215 log2 normalized fluorescence.
